Source: PubChem
PP1 inh – PP1-alpha (human) inhibition in PP5 counter-screen; P62136; purified PP1alpha, OMFP fluorescence; inhibition, % at 6.7 µM; 320,000 tested, 0.9% active; AID 2235;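 active = inhibition above the mean inhibition of all tested compounds plus 3 SD, computed separately for each screening campaign, cut at about 15% in these data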
Target sequence (P62136 whole entry, looked up): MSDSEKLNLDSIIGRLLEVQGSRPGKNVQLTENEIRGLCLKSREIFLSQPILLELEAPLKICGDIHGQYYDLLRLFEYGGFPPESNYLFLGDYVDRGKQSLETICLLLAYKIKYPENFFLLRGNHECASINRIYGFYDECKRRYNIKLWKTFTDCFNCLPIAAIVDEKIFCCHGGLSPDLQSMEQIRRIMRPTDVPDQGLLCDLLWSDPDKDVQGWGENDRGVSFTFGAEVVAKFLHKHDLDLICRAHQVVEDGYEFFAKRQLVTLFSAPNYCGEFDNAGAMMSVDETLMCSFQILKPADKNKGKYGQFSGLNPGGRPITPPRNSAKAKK
MsrA inh – inhibits bovine methionine sulfoxide reductase A. 360,000 tested, 0.75% active. purified bovine MsrA, absorbance read-out. inhibition, % at 15.5 µM;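 also: 0% = vehicle wells with enzyme and 100% = reference inhibitor wells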
ZTA DNA inh – ZTA (EBV) inhibition in EBNA-1 counter-screen; ZTA-DNA binding, fluorescence polarization; 320,000 tested, 0.15% active; inhibition, % at 11 µM; P03206; AID 2234; in the data active = inhibition above about 33%
Target sequence (P03206 whole entry, looked up): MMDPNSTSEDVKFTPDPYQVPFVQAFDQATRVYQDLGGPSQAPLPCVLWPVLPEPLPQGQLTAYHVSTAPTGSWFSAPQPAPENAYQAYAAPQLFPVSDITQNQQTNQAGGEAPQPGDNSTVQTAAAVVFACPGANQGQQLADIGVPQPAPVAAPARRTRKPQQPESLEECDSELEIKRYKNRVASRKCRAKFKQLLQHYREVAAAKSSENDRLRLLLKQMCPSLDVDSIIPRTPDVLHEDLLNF
EBNA-1 inh – blocks EBNA-1 binding to DNA; AID 1950; 300,000 tested, 0.34% active; EBNA-1 DNA binding, fluorescence polarization; inhibition, % at 14.8 µM; in the data active = inhibition above about 28%
MsrA act – bovine methionine sulfoxide reductase A activation | activation, % at 10.6 µM | purified bovine MsrA, absorbance read-out | 360,000 tested, 0.3% active; in the data active = activation above about 7.5%;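 also: 0% = vehicle and 100% = reference activator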
PP5 inh – blocks human protein phosphatase 5 activity; purified PP5c, OMFP substrate fluorescence; inhibition, % at 6.7 µM; 320,000 tested, 0.18% active;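 active = inhibition above the campaign's mean inhibition across all tested compounds plus 3 SD, cut at about 9.5% in these data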;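 also: 0% = DMSO only and 100% = 100 µM cantharidin control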
MsrA conf – confirmation of bovine MsrA inhibitors; shares compounds with MsrA inh; purified bovine MsrA, absorbance read-out; inhibition, % at 15.5 µM; 2,300 tested, 41% active; AID 651822;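 also: coupled to thioredoxin reductase with NADPH and selenocystamine and DMSO as substrate; 0% = vehicle only and 100% = full effect of reference inhibitor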
* hit, by the source's call; nt = not tested or not shown. Shown are actives, neighbours in structure and some others; about 2.3% of the full set was active somewhere. Rule as the data show it, unless noted: active = inhibition above about 4.5%; inactive = the rest.

SMILES	PP1 inh	MsrA inh	ZTA DNA inh	EBNA-1 inh	MsrA act	PP5 inh	MsrA conf
CCC(C(=O)NC1CCCC1)N(C(=O)c1snc(C(N)=O)c1N)c1ccc(OC)c(OC)c1 (configuration not stated)	-1.8	1.3	-8.9	6.0	-3.2	-1.1	nt
Cc1nn(-c2ccccc2)c(N2CCCC2)c1/C=N/NC(=O)c1cc(-c2ccccn2)nc2ccccc12	7.9	2.2	12.7	4.0	-8.2	0.7	nt
Oc1c(Br)cc(/C=N/n2c(-c3ccccc3)n[nH]c2=S)cc1Br	nt	3.3	nt	nt	2.0	nt	nt
Cn1c(=O)c(=O)n(C)c2cc(N3CCCCC3)c(NS(=O)(=O)c3ccc([N+](=O)[O-])cc3)cc21	-1.5	4.8*	0.2	5.0	-2.1	0.5	2.0
CCOC(=O)c1c(C)[nH]c(C)c1C(=O)COC(=O)/C=C/c1cccc(F)c1	-0.5	-0.2	1.5	1.4	-3.9	2.8	nt
CCOC(=O)c1c(NC(=O)C(=O)N/N=C/c2ccc(O)c(OC)c2)sc2c1CCCCC2	4.1	5.0*	-11.7	6.4	-1.0	1.4	2.9
CC1CCc2[nH]nc(C(=O)O)c2C1 (configuration not stated)	-5.0	0.8	1.2	4.7	-2.9	1.9	nt
Cc1oc2c(c1C(=O)N1CCC(C)CC1)C(=O)c1ccccc1C2=O	-0.3	13.0*	-2.2	7.0	nt	0.6	6.0*
Cc1ccc(OCC(=O)N/N=C/C=C/c2ccco2)cc1	1.5	4.7*	-8.0	-9.4	-11.2	-4.6	1.9
CC(=O)Nc1ccc(SC[C@H](Cc2ccccc2)N2CC[C@@H](C(C)(C)C)CCC2=O)cc1	11.9	0.7	-19.6	nt	-3.8	7.1	nt
O=C(O)c1cccc(NC2=C(Cl)C(=O)c3ccccc3C2=O)c1	nt	4.9*	nt	nt	-10.3	nt	0.6
Nc1ccccc1Nc1ccc([N+](=O)[O-])cc1[N+](=O)[O-]	2.1	16.5*	-4.2	-12.7	-4.1	1.8	9.4*
CCn1cc(S(=O)(=O)Nc2cc(F)ccc2C)cn1	-3.8	-0.9	5.3	0.2	0.3	-0.3	nt
CCOC(=O)C1=C(COC(=O)C2CC(=O)N(c3ccccc3F)C2)NC(=O)NC1C (configuration not stated)	-5.0	-0.3	3.0	nt	-2.4	-1.8	nt
CCc1nn(CC(=O)NCc2cccnc2)c(=O)c2cc3occc3n12	4.6	-0.2	-8.6	-21.4	-6.5	-0.1	nt
Cc1nc(N)ncc1C(=O)Nc1ccccc1	0.1	-0.3	-7.0	9.3	-3.4	-0.8	nt
CC(=O)Nc1cccc(-c2ccnc3c2CC(C)(C(=O)NCc2ccc(F)c(F)c2)O3)c1 (configuration not stated)	nt	-1.2	nt	nt	-6.1	nt	nt
O=C(CS(=O)CC(=O)N(c1ccccc1)C(C(=O)NC1CCCC1)c1cccs1)Nc1ccc(F)cc1 (configuration not stated)	-0.5	-0.1	-9.8	8.2	-11.8	0.7	nt
Nc1ccccc1-n1nc2ccc3ccccc3c2n1	nt	0.4	nt	nt	-1.0	nt	nt
Nc1nonc1-c1nc2ccccc2n1CC(=O)N/N=C/c1ccc(-c2cccc(C(=O)O)c2)o1	nt	5.7*	nt	nt	-4.9	nt	6.3*
Cc1ccc(N(C)S(=O)(=O)c2cccc(C(=O)Oc3ccc4c(C)cc(=O)oc4c3)c2)cc1	4.0	4.8*	0.7	16.4	-2.0	0.3	1.9
O=C(Nc1nc2ccc(S(=O)(=O)N3CCOCC3)cc2s1)c1cccs1	0.7	5.6*	8.5	6.9	-2.0	1.2	3.6
COc1ccc(/C=N/N=C2/NC(=O)C(CC(=O)O)S2)cc1OCc1ccc(Cl)cc1 (configuration not stated)	7.4	7.3*	-11.4	-12.1	-10.4	2.8	5.9*
CC(=O)N1CCOc2ccc(S(=O)(=O)N3CCC(C(=O)NCc4ccc(Cl)cc4)CC3)cc21	nt	-0.1	nt	nt	-5.0	nt	nt
CCn1c(CC(=O)Nc2ccccc2)n[nH]c1=S	0.5	-1.4	3.3	-9.2	0.1	1.4	nt
SMILES	PP1 inh	MsrA inh	ZTA DNA inh	EBNA-1 inh	MsrA act	PP5 inh	MsrA conf
Cc1ccc(S(=O)(=O)N2CCN(S(=O)(=O)c3ccc(C)cc3)C2)cc1	0.8	5.5*	7.0	-15.7	-5.1	1.4	1.9
COc1ccc(NS(=O)(=O)c2cccc(C(=O)NCC(c3ccc(OC)cc3)N3CCCC3)c2)cc1 (configuration not stated)	-0.6	-0.3	-8.4	-11.6	-1.1	3.9	nt
CN(C)/C=N/c1nc2nccc(-c3cccs3)n2n1	0.0	7.1*	-7.1	-4.3	-6.8	3.1	6.1*
Cc1ccc(-n2c(N)c(C(=O)Nc3ccccc3F)sc2=S)cc1C	-1.7	0.3	6.5	22.5	-1.5	2.3	nt
COc1ccc(NC(=O)NNS(=O)(=O)c2ccc(OC)c(OC)c2)c(OC)c1	-3.6	1.4	1.1	7.1	-8.1	-2.3	nt
CCS(=O)(=O)N1CCC(N2CCC(C)CC2)CC1	-0.7	1.6	-19.2	-2.4	-9.7	0.1	nt
COc1ccc(NS(=O)(=O)c2cc(C(=O)N3CCC3)ccc2C)cc1	1.6	0.0	2.1	nt	-3.2	1.9	nt
CN(C)/C=C1\N=C(c2ccc3c(c2)OCO3)OC1=O	4.5	6.1*	-4.4	-7.0	-5.9	2.3	5.7*
O=C(N[C@@H](Cc1cccnc1)C(=O)N1CCC[C@H]1C(=O)NCCc1ccccc1Cl)c1cccs1	nt	0.5	nt	nt	nt	nt	nt
Nc1nc2nccc(-c3ccco3)n2n1	-3.6	6.1*	-8.3	9.9	-5.1	-0.9	3.3
CN(C)/C=C1/NC(=S)NC1=O	-3.4	5.5*	-27.9	-6.0	-3.2	-1.2	6.7*
CCN(CC(=O)Nc1ccc(NC(C)=O)cc1)CC(=O)Nc1ccc(Cl)c(Cl)c1	2.7	0.3	-6.5	-10.4	-1.8	-0.5	nt
CC1(C)CC(=O)c2sc(NS(C)(=O)=O)nc2C1	-2.2	6.6*	-4.2	7.1	-4.9	2.2	3.9
CCOc1cc2c(cc1C=O)OC(C)C2 (configuration not stated)	-3.0	4.8*	0.7	5.7	-3.2	-9.1	2.5
COc1ccc(C(=O)NCCCn2nc(C)cc2C)cc1S(=O)(=O)N1CCOCC1	nt	-0.4	nt	nt	-3.5	nt	nt
O=Cc1cnc(N2CCCCC2)s1	-3.6	5.0*	3.5	-0.9	-5.5	0.7	6.9*
c1ccc(Nc2nc3ccccc3n3nnnc23)cc1	0.1	8.1*	-5.1	8.3	-1.8	0.1	4.9*
Cc1csc2ncc(C(=O)N3c4ccccc4CC3C)c(=O)n12 (configuration not stated)	-2.1	6.4*	9.3	-16.8	-14.5	0.8	2.1
CCOc1cc(/C=C2/N=C(c3ccc4c(c3)OCO4)OC2=O)ccc1OC(C)=O	0.5	0.9	-0.8	nt	-2.7	-0.2	nt
